Most compounds without a hit are left out; they make up all but 1.3% or so of the library.
NR5A2 inv ag: inverse agonists of human LRH-1 (NR5A2); 360,000 tested, 0.13% active; inhibition, % at 3.6 µM; AID 602396; O00482; HEK293T StAR-luciferase reporter, LRH-1 transfected, 24 h;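 active means inhibition above the mean inhibition of all tested compounds plus 3 SD, cut at about 73% in these data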
COUP-TFII inh: NR2F2 (human) inhibition, primary screen | P24468 | HEK293T NGFI-A luciferase reporter, luminescence | inhibition, % at 8.6 µM | 370,000 tested, 0.7% active | AID 686940;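 active means inhibition above a per-plate cutoff, mean inhibition of test wells between control levels plus 3 SD, cut at about 38% in these data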;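 further: cells cotransfected with COUP-TFII expression vector driving the NGFI-A reporter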
NCOA2 inhibitor: inhibits human steroid receptor coactivator 2 | inhibition, % at 9 µM | HEK293 GAL4-SRC2 luciferase reporter, luminescence | 370,000 tested, 0.17% active | AID 651957;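 active means inhibition above the mean inhibition of all tested compounds plus 3 SD, set per campaign, cut at about 52% in these data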
SRC1 inh: inhibitors of human steroid receptor coactivator 1 (SRC1); HEK293 GAL4-SRC1 luciferase reporter, luminescence; inhibition, % at 3.6 µM; 360,000 tested, 0.12% active; AID 588354;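 active means inhibition above the campaign mean plus 3 SD, with each screening campaign given its own cutoff, cut at about 60% in these data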
Gli-Sufu antag: Gli-Sufu pathway antagonism; inhibition, % at 5 µM; Sufu-KO-LIGHT fibroblasts, Gli luciferase reporter luminescence; 340,000 tested, 0.74% active;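 active means inhibition above about 55%, limit read from the data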
NCOA3 inh: inhibits human SRC3 coactivator; inhibition, % at 3.6 µM; 360,000 tested, 0.17% active; AID 588352; HEK293 GAL4-SRC3 luciferase reporter, luminescence; Q9Y6Q9;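 active means inhibition above a per-campaign cutoff, the mean of all compounds plus 3 SD, cut at about 60% in these data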;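 further: higher means less SRC3-driven luciferase light from the GAL4 reporter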
VP16 Luc counter: counter-screen for COUP-TFII antagonists: inhibitors of VP16; shares compounds with COUP-TFII inh; HEK293 Gal4-VP16 luciferase reporter, luminescence; inhibition, % at 8.5 µM; 2,500 tested, 25% active; in the data active means inhibition above about 13%
NR2F2 inh conf: COUP-TFII (NR2F2) inhibition, confirmation assay; shares compounds with COUP-TFII inh; HEK293 NGFI-A luciferase reporter, luminescence; inhibition, % at 8.5 µM; 2,500 tested, 45% active;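 active means mean inhibition over three repeats above a set limit taken from the earlier primary screen, cut at about 38% in these data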
Of the large screens only hits and unclear results are named; the others gave an inactive call (follow-up assays come after a bar, where shown).

COCCCNC(=O)C[C@@H]1C(=O)N(CCc2ccc(Cl)cc2)C2=CCCCC[C@]21C(=O)OC	none (no result: NR5A2 inv ag, SRC1 inh, Gli-Sufu antag, NCOA3 inh)
C=CCC(Nc1ccccc1)C12C=CC(O1)C(C(=O)OC)=C2C(=O)OC (stereo unspecified)	none
CC(=O)CSc1nnc(-c2ccc3c(c2)OCO3)o1	none
CCCN(CCC)c1nc(-c2ccccn2)nc2ccccc12	COUP-TFII inh 57, NCOA3 inh 64 | VP16 Luc counter inactive | NR2F2 inh conf inactive
O=C1C(N2CCOCC2)=C(n2nnc3ccccc32)C(=O)c2ccccc21	COUP-TFII inh 39.3, NCOA2 inhibitor 58.1 | VP16 Luc counter 18.8 | NR2F2 inh conf inactive
COC(=O)[C@]12C[C@H](CC(=O)N3CCOCC3)C(=O)N(CCc3ccc(OC)c(OC)c3)C1=C[C@H](C1CCCC1)O[C@@H]2C	none (no result: NR5A2 inv ag, SRC1 inh, Gli-Sufu antag, NCOA3 inh)
Cc1cc(Cl)c(S(=O)(=O)N2CCCC2)cc1OCC(=O)NC1CCCCC1	COUP-TFII inh 62.0 | VP16 Luc counter inactive | NR2F2 inh conf inactive
CN1C(=O)/C(=C\c2ccccc2F)Sc2ccc(C(=O)NC3CCN(Cc4ccccc4)CC3)cc21	COUP-TFII inh 41 | VP16 Luc counter inactive | NR2F2 inh conf inactive
Cc1nc(-c2ccc(NC(=O)c3ccco3)cc2)cs1	COUP-TFII inh 41 | VP16 Luc counter inactive | NR2F2 inh conf inactive
CCOc1ccc(-c2noc(CCC(=O)O)n2)cc1	COUP-TFII inh 82, NCOA2 inhibitor 73 | VP16 Luc counter 66 | NR2F2 inh conf 57
O[C@H](COc1ccc(OC(F)(F)F)cc1)CN1CCC(C(O)(c2ccccc2)c2ccccc2)CC1	none (no result: NR5A2 inv ag, SRC1 inh, Gli-Sufu antag, NCOA3 inh)
COc1ccccc1/C=N/NC(=O)C(=O)Nc1ccccc1OC(F)(F)C(F)F	none
CCCOc1ccc(/C=N/Nc2ccccc2[N+](=O)[O-])c(O)c1	COUP-TFII inh 44 | VP16 Luc counter inactive | NR2F2 inh conf 46
Cc1ccc(C2=N/C(=C\c3coc4ccccc4c3=O)C(=O)O2)cc1	none (no result: NR5A2 inv ag, SRC1 inh, Gli-Sufu antag, NCOA3 inh)
COc1ccc(Br)cc1C=NNC(=O)c1ccncc1	none (no result: NR5A2 inv ag, SRC1 inh, Gli-Sufu antag, NCOA3 inh)
O=C(Nc1ccc(Oc2cccnc2)cc1)C1CCN(Cc2cccc(Cl)c2)CC1	COUP-TFII inh 38 | VP16 Luc counter 13 | NR2F2 inh conf inactive
COc1ccc(-c2nsc3c(N4CCCCC4)ncnc23)cc1	COUP-TFII inh 57 | VP16 Luc counter inactive | NR2F2 inh conf 63
COc1ccc(S[C@]2(C(=O)N3CCN(c4ncccn4)CC3)CC(=O)N(c3ccc(C#N)cc3)[C@@H]2c2ccc(OC)cc2)cc1	none (no result: NR5A2 inv ag, SRC1 inh, Gli-Sufu antag, NCOA3 inh)
Cc1sc2cc3c(c(C(=O)c4ccccc4)[n+]2c1C)-c1cccc2cccc-3c12	COUP-TFII inh 60, Gli-Sufu antag 70 (no result: NR5A2 inv ag, SRC1 inh, NCOA3 inh) | VP16 Luc counter 22 | NR2F2 inh conf 55
O=C(Nc1cccc(S(=O)(=O)N2CCOCC2)c1)c1ccc2c(=O)n3c(nc2c1)CCCCC3	COUP-TFII inh 39 | VP16 Luc counter inactive | NR2F2 inh conf inactive
c1csc(CNc2ncnc3sccc23)c1	COUP-TFII inh 63 | VP16 Luc counter inactive | NR2F2 inh conf 46
CCC(=O)NC(c1ccc(C)cc1)c1cc(Cl)c2cccnc2c1O (stereo unspecified)	none (no result: COUP-TFII inh, NCOA2 inhibitor)
OCCN(CCO)CC(O)COc1ccc(C23CC4CC(CC(C4)C2)C3)cc1 (stereo unspecified)	COUP-TFII inh 87.1, NCOA2 inhibitor 73.5 | VP16 Luc counter 62.5 | NR2F2 inh conf 72.2
CS(=O)(=O)N(CCC#N)Cc1ccc(/C=C2\C(=O)Nc3ccccc32)o1	COUP-TFII inh 38 | VP16 Luc counter inactive | NR2F2 inh conf inactive
Cn1c(=O)c2[nH]c(SCC(=O)NCCc3cccc(F)c3)nc2n(C)c1=O	none (no result: NR5A2 inv ag, SRC1 inh, Gli-Sufu antag, NCOA3 inh)
CC(C(=O)NCCS(=O)(=O)c1ccc(Cl)cc1)S(=O)(=O)c1ccccc1 (stereo unspecified)	none
C=CCOc1ccc(CN(C)C(=O)CNC(=O)c2ccc(-c3ccccc3)cc2)cc1	COUP-TFII inh 46.6 | VP16 Luc counter inactive | NR2F2 inh conf inactive
CCC(=O)N1CCc2cc(Br)c(S(=O)(=O)N3CCC(C(=O)NCCCOC(C)C)CC3)cc21	none (no result: NR5A2 inv ag, SRC1 inh, Gli-Sufu antag, NCOA3 inh)
COC(=O)C1=C(C(=O)OC)[C@@]2([C@H](Cc3ccc(C)cc3)Nc3ccccc3)C=C[C@@H]1O2	COUP-TFII inh 49 (no result: NR5A2 inv ag, NCOA2 inhibitor, SRC1 inh, Gli-Sufu antag, NCOA3 inh) | VP16 Luc counter inactive | NR2F2 inh conf inactive
COCCCN1C(=O)[C@H](CC(=O)N2CCCCC2)[C@]2(C(=O)OC)CCCCC=C12	none (no result: NR5A2 inv ag, SRC1 inh, Gli-Sufu antag, NCOA3 inh)
O=C(CC1CS(=O)(=O)CC1CC(=O)Nc1ccc2c(c1)OCCO2)Nc1ccc2c(c1)OCCO2 (stereo unspecified)	COUP-TFII inh 69 | VP16 Luc counter inactive | NR2F2 inh conf inactive
Cc1nc2c(-c3ccc(F)cc3)cnn2c(N)c1-c1ccccc1	COUP-TFII inh 82, NCOA2 inhibitor 70, SRC1 inh 70, NCOA3 inh 71 | VP16 Luc counter 32 | NR2F2 inh conf 82
FC(F)(F)c1ccccc1NC(=S)OC1CCC12CCC(c1ccccc1)CC2 (stereo unspecified)	none (no result: NR5A2 inv ag, SRC1 inh, Gli-Sufu antag, NCOA3 inh)
CCc1ccn2cc(-c3cc(-c4ccccc4)no3)nc2c1	COUP-TFII inh 87.9, NCOA2 inhibitor 73.7, Gli-Sufu antag 55.7 | VP16 Luc counter 18.3 | NR2F2 inh conf 66.6
COC(=O)C1=C(C)N(Cc2cccc(C(F)(F)F)c2)C(=NCC2CC2)NC1c1cccc(C(F)(F)F)c1 (stereo unspecified)	none (no result: NR5A2 inv ag, SRC1 inh, Gli-Sufu antag, NCOA3 inh)
CCC(C)NC(=S)Nc1ccccc1 (stereo unspecified)	none
Cn1c(=O)c2cc(S(=O)(=O)N3CCN(c4ccc(F)cc4)CC3)ccc2n(C)c1=O	none (no result: NR5A2 inv ag, SRC1 inh, Gli-Sufu antag, NCOA3 inh)
O=C(Nc1cccc(S(=O)(=O)NC2=NCCC2)c1)c1ccccc1	none
Cc1ccc(S(=O)(=O)N2CCN(C(=O)c3cc4c(C)nn(-c5ccccc5C)c4s3)CC2)cc1	COUP-TFII inh 46 | VP16 Luc counter inactive | NR2F2 inh conf inactive
COc1ccc(C2Nc3ccccc3C(=O)N2Cc2ccc(C)o2)cc1COc1c(C)cccc1C (stereo unspecified)	none (no result: NR5A2 inv ag, NCOA2 inhibitor, SRC1 inh, Gli-Sufu antag, NCOA3 inh)
Cc1ccc(C(=O)Nc2cccc3ccccc23)cc1	none
COc1ccc(CN2CCC(CNC(=O)NC(C)C)CC2)cc1	none (no result: NR5A2 inv ag, SRC1 inh, Gli-Sufu antag, NCOA3 inh)
CCC1Sc2ccc(S(=O)(=O)Nc3ccc(OC)cc3)cc2NC1=O (stereo unspecified)	none
CN(Cc1ccccc1)S(=O)(=O)c1cccc(C(=O)OCC2CCCCC2)c1	none (no result: NR5A2 inv ag, SRC1 inh, Gli-Sufu antag, NCOA3 inh)
O=S1(=O)c2ccc(N3CCC[C@@H]3CO)cc2O[C@H]2CCN1C2	none (no result: NR5A2 inv ag, SRC1 inh, Gli-Sufu antag, NCOA3 inh)

Bioassay records deposited in PubChem BioAssay by several laboratories.
